# Screening results deposited in PubChem by several laboratories.
# esBAF inh: blocks esBAF chromatin remodeling in mouse ES cells; actives 2% (n = 350,000); AID 602393; Bmi1-luciferase knock-in reporter, 24 h; 100% = twice the neutral-well signal; reporter increase, % at 12.5 µM; in the data active = activation above about 40%; inconclusive = no clear call, values can overlap the other calls;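 also: 0% = median of the plate's neutral control wells and 100% = double that signal; a rise in the Bmi1 reporter signal indicates esBAF inhibition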
# GAA850 FXN act: activators of GAA850 frataxin (FXN) promoter; activation, % at 6 µM; HEK293 lucGAA850 FXN promoter luciferase reporter, 24 h; percent of 10 µM SAHA response; AID 540364; actives 0.56% (n = 360,000);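 active = activation above the average of all compounds screened plus 3 SD, cutoff fixed separately per campaign, cut at about 7.5% in these data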;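 also: 0% = DMSO wells and 100% = 10 µM SAHA wells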
# Statin myotox sup: protects C2C12 myotubes from simvastatin toxicity | rescue of ATP level, % at 7.49 µM | actives 0.78% (n = 330,000) | ATP luminescence, 48 h; scaled: DMSO 0, geranylgeraniol control 100;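 active = mean ATP rescue above about 67%, or every replicate alone reaching that limit, limit read from the data, passing the limit was not always enough; inconclusive = no clear call, values can overlap the other calls; inactive = mean under the limit and some replicate under it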;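 also: myotubes were challenged with 10 µM simvastatin during compound exposure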
# Wnt bcat act: Wnt/beta-catenin pathway activation; Wnt/beta-catenin reporter cell assay, activator, plate reader; activation, % at 9.35 µM; actives 1.2% (n = 300,000); AID 743398; in the data active = activation above about 30%, passing the limit was not always enough; inconclusive = no clear call, values can overlap the other calls;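 also: 0% = neutral control wells and 100% = positive control wells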
# MITF TRPM1 HTS: increases MITF-driven TRPM1 promoter luciferase signal | SK-MEL-5 TRPM1-promoter luciferase, 24 h; % of positive control, neutral wells = 0 | activation, % at 12.5 µM | actives 0.75% (n = 300,000);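 active = mean activation of at least 80% with every replicate also reaching 80%; inconclusive = mean reaches 80% but some replicate falls short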;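 also: 0% = neutral control wells and 100% = parthenolide positive control wells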
# GAA30 counter: GAA30 FXN promoter activation counter-screen. shares compounds with GAA850 FXN act. HEK293 lucGAA30 FXN promoter luciferase, 24 h; DMSO = 0%, 5 µM ipriflavone = 100%. activation, % at 6 µM. actives 66% (n = 1,900). AID 588350;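 active = mean activation above the mean of solvent-only control wells plus 3 SD, cut at about 22% in these data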;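 also: counterscreen of GAA850 promoter hits where activity marks nonselective or luminescence artifacts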
# FXN GAA850 conf: confirmation of GAA850 frataxin (FXN) promoter activators; shares compounds with GAA850 FXN act; HEK293 lucGAA850 FXN promoter luciferase reporter, 24 h; 100% = activation by SAHA; actives 86% (n = 1,900); activation, % at 6 µM; AID 588351;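 active = mean activation above a set limit taken from the primary screen, cut at about 8% in these data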;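 also: 0% = DMSO wells and 100% = 10 µM SAHA wells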
# * hit, by the source's call; ? = inconclusive; nt = not tested or not shown. In the library only some 3.3% were active in any assay of this set; here they are far more common.
SMILES,esBAF inh,GAA850 FXN act,Statin myotox sup,Wnt bcat act,MITF TRPM1 HTS,GAA30 counter,FXN GAA850 conf
C=CCN=c1scc(C)n1/N=C/c1ccc(O)c(O)c1,nt,10*,nt,-3,49,63*,28*
Cc1ccc(/C(C#N)=C\c2ccc(N3CCOCC3)o2)cc1,17,22*,15,-11,46,120*,53*
CC[C@@]12C(=O)N(c3cccc(Cl)c3)C(=O)N1[C@H](c1ccc(Br)cc1)[C@@H]1C(=O)N(C(C)(C)C)C(=O)[C@@H]12,-6,14*,-9,-1,12,35*,17*
C[C@H]1CN([C@@H](C)CO)C(=O)c2cccc(NC(=O)c3ccc(-c4nccs4)cc3)c2O[C@H]1CN(C)CC1CCCCC1,1,nt,2,nt,nt,nt,nt
Nc1cc([N+](=O)[O-])cc2oc(-c3ccccc3)cc12,32,8.2*,2,13,26,94*,33*
O=S(=O)(Nc1ccc(N2CCCCC2)cc1)c1cccc2cccnc12,nt,8.0*,nt,nt,-2,19,7
O=C1Cc2c([nH]c3ccc(Br)cc23)-c2ccccc2N1,nt,68*,nt,96*,nt,167*,201*
C/C(CC(=O)NCc1ccccc1Cl)=N/NC(=O)c1ccccn1,44*,8.2*,2,-1,12,50*,14*
CCOc1ccc2nc(-c3ccccc3)[nH]c2c1,-36,-5,-51,nt,nt,nt,nt
CC[C@]1(C(=O)OC)[C@H]2C(=O)N(Cc3ccccc3)C(=O)[C@H]2[C@H]2CN=C(SCc3ccc(C(=O)OC)cc3)N21,6,9.5*,10,-1,-5,14,11*
CCOC(=O)N(C)C[C@@H]1OCc2ccccc2-c2ccccc2C(=O)N([C@@H](C)CO)C[C@H]1C,-5,nt,nt,nt,nt,nt,nt
COc1cccc(S(=O)(=O)N[C@@H]2C=C[C@H](CC(=O)NCc3ccncc3)O[C@H]2CO)c1,-7,nt,3,nt,nt,nt,nt
COc1ccc(CC(N)c2csc(NC(=O)Nc3ccccc3Oc3ccccc3)n2)cc1 (stereo not given),-2,8.1*,-3,-2,nt,2,7
C[C@@H]1CN([C@H](C)CO)C(=O)c2cc(-c3cccnc3)cnc2O[C@@H]1CN(C)C(=O)c1cccc(F)c1,4,nt,-4,nt,nt,nt,nt
S=C(Nc1ccc2nsnc2c1)N1CCCC1,81*,8.3*,-10,10,53,29*,12*
COc1cccc(S(=O)(=O)N[C@@H]2CC[C@H](CCNC(=O)Cc3ccncc3)O[C@H]2CO)c1,1,nt,2,nt,nt,nt,nt
CC=Cc1ccc2n(c1=O)C[C@H]1[C@H](CO)[C@@H](C(=O)Nc3ccccc3)N(CC3CC3)[C@@H]21 (mixture of isomers),5,nt,-30,nt,nt,nt,nt
COc1ccc(/C=C/c2nc(-c3ccccc3O)n[nH]2)cc1,nt,7.6*,nt,38*,43,94*,23*
Cc1cc(O)c(C(=O)/C=C/c2ccccc2)c(=O)o1,27,3,-9,12,-6,nt,nt
C[C@@H]1CN([C@@H](C)CO)C(=O)c2cc(C3=CCCCC3)cnc2O[C@@H]1CN(C)Cc1ccccn1,2,nt,18,nt,nt,nt,nt
O=C(Nc1nc2ccccc2[nH]1)C1CCCC1,38,10*,1,15,58,86*,26*
O=c1cc(-c2ccccc2)oc2ccc(O)cc12,31,9.2*,5,59*,57,134*,42*
CN1CCN(c2ccc(NC(=O)c3ccc(Br)o3)cc2)CC1,5,5,8,17,34,nt,nt
Nc1nc(CSC(=S)N2CCCCC2)nc(Nc2ccccc2)n1,nt,5,nt,?,50,nt,nt
Cc1ccc2nc(-c3ccc(NC(=O)COC(=O)c4ccc(Br)o4)cc3)sc2c1,nt,1,nt,nt,15,nt,nt
SMILES,esBAF inh,GAA850 FXN act,Statin myotox sup,Wnt bcat act,MITF TRPM1 HTS,GAA30 counter,FXN GAA850 conf
CCC/C=C/c1ccc(CN2C(C(C)C)C(=O)N(Cc3cn(CC4CCCCC4)nn3)CCS2(=O)=O)cc1 (stereo not given),7,7.9*,1,-2,nt,5,-1
Cc1nc(N)sc1C(=O)N/N=C/c1ccccc1[N+](=O)[O-],nt,6,nt,9,nt,nt,nt
CCOC(=O)c1cnc(Nc2nc3ccccc3o2)nc1CSC(=S)N(CC)CC,nt,11*,nt,6,-13,41*,25*
C[C@@H]1CN([C@H](C)CO)S(=O)(=O)c2ccc(Br)cc2O[C@@H]1CN(C)Cc1ccc(-c2ccccc2)cc1,0,14*,-8,5,nt,24*,11*
CO[C@H]1CN(C)C(=O)c2cc(NS(C)(=O)=O)ccc2OC[C@H](C)N(CC2CCCCC2)C[C@@H]1C,2,nt,14,nt,nt,nt,nt
O=C(N[C@@H]1CC[C@@H](CCn2cc(-c3cccnc3)nn2)O[C@@H]1CO)c1ccccc1F,-1,nt,-8,nt,nt,nt,nt
C/C(=N\NC(=O)COc1ccc(C(C)(C)C)cc1)c1cc2ccccc2o1,nt,9.5*,nt,?,56,105*,39*
CCOCCCNC(=O)c1ccccc1OC1CCN(S(C)(=O)=O)CC1,nt,3,nt,0,14,nt,nt
COc1ccc(-n2c(O)c(C=Nc3ccccc3)c3ccccc3c2=O)cc1,3,1,-82,-7,13,nt,nt
O=C(CSc1nnc(-c2ccc(O)cc2)n1Cc1ccco1)c1cccs1,3,-2,11,nt,nt,nt,nt
CNC(=S)Nc1ccc(C)cc1,nt,-1,nt,0,-12,nt,nt
CN1C(=O)c2cccc3c(S(N)(=O)=O)ccc1c23,-3,2,-12,0,nt,nt,nt
Cc1nc2c(-c3ccc(F)cc3)cnn2c2c1CCC2,nt,8.2*,nt,?,9,90*,29*
Cc1ccc(C(C)(C)NC(=O)C2CCC(=O)N(Cc3ccccc3F)C2)cc1 (stereo not given),-2,2,13,14,-2,nt,nt
N/C(=N\OC(=O)c1cccs1)c1ccccc1,18,7.7*,19,14,19,99*,28*
CN(C)C(=O)C[C@H]1C=C[C@H](NC(=O)NC2CCCCC2)[C@H](CO)O1,-2,nt,1,nt,nt,nt,nt
NC(=O)C1CCN(c2ccc3c(c2)S(=O)(=O)c2ccccc2C3=O)CC1,7,2,18,8,31,nt,nt
Cc1nnsc1C(=O)NNS(=O)(=O)c1cc(C(F)(F)F)cc(C(F)(F)F)c1,-2,1,5,0,nt,nt,nt
Cc1cccc(/C=C/C(=O)c2ccc([N+](=O)[O-])o2)c1,-13,11*,20,-28,?,-113,-34
